Experimental data taken from PubChem BioAssay (NCI).
The panel holds about 79,000 compounds, 15% with a hit somewhere; the sample as a whole holds those more often. Cut-off read from the data, not from the text of the source: active = growth inhibition above about 70%; inactive = the rest. Where a SMILES comes first, the peptide text is derived from it. [ ]: non-standard residue; d: D form. The star is where a group is joined. ξ: configuration not given here. Cbz = O=C(OCc1ccccc1)*; Nva = CCC[CH](N)C(=O)O; ξT = CC(O)C(N)C(=O)O

Legend:
[1] = NCI Yeast Anticancer Drug Screen. Data for the rad50 strain (AID 155);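 note: 0% = growth of vehicle-only cultures of the same strain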; conditions: S. cerevisiae rad50 strain growth inhibition; at 50.0 µM; active compounds read high
Procedure, shortened: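 Growth of the mutant yeast was measured after compound exposure and referenced to vehicle-treated cultures.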

[2] = NCI Yeast Anticancer Drug Screen. Data for the mec2-1 strain (AID 157); conditions: S. cerevisiae mec2-1 strain, at 50.0 µM, active compounds read high
Procedure, shortened: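 mec2-1 yeast strain, carrying an alteration in DNA damage repair or cell cycle control, was exposed to compounds; growth inhibition was measured relative to vehicle-treated controls.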

[3] = NCI Yeast Anticancer Drug Screen. Data for the sgs1 mgt1 strain (AID 161);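 note: 0% = growth of cultures given vehicle only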; conditions: S. cerevisiae sgs1 mgt1 strain, at 50.0 µM, active compounds read high
Procedure, shortened: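 Growth of a repair-deficient yeast mutant was monitored after compound treatment and expressed as inhibition relative to vehicle-treated cultures.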

[4] = NCI Yeast Anticancer Drug Screen. Data for the cln2 rad14 strain (AID 165);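 note: 0% = growth equal to vehicle treated cultures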; conditions: S. cerevisiae cln2 rad14 strain, at 50.0 µM, active compounds read high
Procedure, shortened: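 Yeast carrying cln2 and rad14 alterations (cell cycle control and DNA damage repair) were exposed to compounds. Growth inhibition was measured against vehicle-treated controls.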

[5] = NCI Yeast Anticancer Drug Screen. Data for the bub3 strain (AID 167); conditions: S. cerevisiae bub3 mutant strain, at 50.0 µM, active compounds read high
Procedure, shortened: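 Whole-cell yeast assay. The mutant strain was incubated with compounds, and growth inhibition was determined by comparison with vehicle-treated cells.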

[6] = NCI Yeast Anticancer Drug Screen. Data for the mlh1 rad18 strain (AID 175); conditions: S. cerevisiae mlh1 rad18 strain growth inhibition; at 50.0 µM; active compounds read high
Procedure, shortened: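 Growth inhibition of the yeast strain was measured after compound exposure and expressed relative to vehicle-treated controls. The strain carries defined defects in DNA damage repair.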

Measured: growth inhibition

C(=N\c1nccs1)/c1ccc(/C=N/c2nccs2)cc1
inactive: [1] -5.2% | [2] -5.2% | [3] 1.6% | [4] 9% | [5] 12.1% | [6] 7%

CCOC(=O)CSc1ccnc(=O)[nH]1
inactive: [1] -9.25% | [2] -8.9% | [3] -5.35% | [4] 0.1% | [5] -16% | [6] -31.8%

N#CCCCCC12C3C(=O)N(c4ccccc4)C(=O)C3ON1O[C@@H]1C(=O)N(c3ccccc3)C(=O)[C@@H]12 (stereo not given in full)
inactive: [1] 43.4% | [2] 19.3% | [3] 26.7% | [4] 49.9% | [5] 33.5% | [6] 44.4%

CCCN=C(C(C)=O)N(C)C
inactive: [1] -1.7% | [2] 1.3% | [3] -14.9% | [4] 6.55% | [5] 24.2% | [6] 2.85%

c1ccc2c(c1)nc1n2CC2(CS1)CSc1nc3ccccc3n1C2
inactive: [1] -8.65% | [2] 2.1% | [3] -7.15% | [4] -25.8% | [5] -13.4% | [6] -3.1%

CC(O)C(NC(=O)CNC(=O)CNC(=O)OCc1ccccc1)C(=O)O (stereo not drawn) (Cbz-Gly-Gly-[ξT]-OH)
inactive: [1] 7.2% | [2] -3.25% | [3] -2.45% | [4] 16.4% | [5] 6.65% | [6] 3.05%

CCCC(NC(=O)OCc1ccccc1)C(=O)NC(Cc1ccc(O)cc1)C(=O)O (stereo not given) (Cbz-[Nva]-Tyr-OH; configuration not given here)
inactive: [1] -3.5% | [2] -0.35% | [3] -4.2% | [4] 7% | [5] -16.4% | [6] 10%

CCOC(=O)c1c2ccc(/C=C/c3ccccc3)ccc-2c(C(=O)OCC)c1N
inactive: [1] -16.6% | [2] -7.25% | [3] -23.9% | [4] 10.6% | [5] -32% | [6] -22.6%

Cc1cc(NC(=O)C(=O)Cc2cnc3ccccc3n2)c(S(=O)(=O)O)cc1Cl
inactive: [1] 1.45% | [2] 12.8% | [3] -2.7% | [4] -23% | [5] -11.2% | [6] -7.8%

CC(C)C1=CC(=O)C(C)(C2=NC(C)(C)CO2)c2ccccc21 (stereo not given)
inactive: [1] -0.1% | [2] -9.35% | [3] 4.4% | [4] 22.7% | [5] -10.5% | [6] 5.3%

CC(=O)Nc1nc(Cl)c2ncn(C3CCCO3)c2n1 (stereo not given)
inactive: [1] -13% | [2] -4% | [3] -9.35% | [4] -33.5% | [5] 0.6% | [6] 2.25%

COc1c2cccc(Cl)c2cc2c(Cl)cccc12
inactive: [1] 6.3% | [2] -6.15% | [3] 1.3% | [4] 18.8% | [5] -11.2% | [6] 12.5%

CC(C)(C)C(=O)Nc1ccc(NS(=O)(=O)c2ccccc2)cc1
inactive: [1] 6.85% | [2] -4.3% | [3] 2.85% | [4] 1.8% | [5] 2.9% | [6] -21.1%

C=CCc1cc(C)ccc1OC(=O)c1cc([N+](=O)[O-])cc([N+](=O)[O-])c1
inactive: [1] 2.85% | [2] -3.4% | [3] 4.55% | [4] -40% | [5] -6.6% | [6] 0.6%

NC(=O)C1CCCCC1C(N)=O (stereo not given)
inactive: [1] -15% | [2] -20.1% | [3] -25.6% | [4] -29.5% | [5] -27.8% | [6] -15.3%

Cc1ccccc1NC(=O)C(=O)Cc1nc2ccccc2s1
inactive: [1] 14.8% | [2] -8.7% | [3] -1.5% | [4] 11.8% | [5] 9.15% | [6] 20.4%

N#CCc1nc2ccccc2[nH]1
inactive: [1] 7.95% | [2] -6.95% | [3] -9.35% | [4] 3.1% | [5] 6.25% | [6] 3.3%

CC(C)CCCC(C)C1CCC2C3CC=C4CCCCC4(C)C3CCC12C (stereo not given)
inactive: [1] -22.4% | [2] -4.25% | [3] -3.85% | [4] -5.45% | [5] -5.05% | [6] -23.6%

Nc1ncnc2c1ncn2-c1ccccc1Cl
inactive: [1] 4.6% | [2] 8.35% | [3] -4.95% | [4] -1.4% | [5] 0.75% | [6] 3.1%

Nc1[nH]c(=O)nc2c1ncn2C1OC(CO)C(O)C1O (stereo not given)
inactive: [1] -10.3% | [2] -27.6% | [3] -12.3% | [4] -3.65% | [5] -4.25% | [6] -10.2%

CSC1=Nc2cc3c(cc2C(=O)N2C[C@H](O)CC12)OCO3 (stereo not given in full)
inactive: [1] -20.9% | [2] -25.5% | [3] -10.9% | [4] -34.2% | [5] -10.8% | [6] -6.3%

CC(=O)OCC1OC(n2cnc([N+](=O)[O-])c2C#N)C(OC(C)=O)C1OC(C)=O (stereo not given)
inactive: [1] 28.6% | [2] 14.7% | [3] 22.3% | [4] 30.1% | [5] 3.45% | [6] 34.3%

COC(=O)c1cc2c3c(ccc2[nH]1)N(C(=O)c1cc2c4c(ccc2[nH]1)N(C(=O)c1cc2c5c(ccc2[nH]1)N(C(N)=O)CC5)CC4)CC3
inactive: [1] 18.8% | [2] 5.05% | [3] -2.05% | [4] 15.7% | [5] 29.8% | [6] 11.9%

O=[N+]([O-])c1ccc(N/N=C2\C=CCCC2)c([N+](=O)[O-])c1
inactive: [1] -0.95% | [2] -11.9% | [3] -13% | [4] 15.3% | [5] -12.6% | [6] 17.1%

Cc1ccc(N=Nc2ccc(C)cc2NC(=O)c2ccc(Cl)cc2)cc1
inactive: [1] -3.15% | [2] 10.2% | [3] 17.1% | [4] -7.8% | [5] 32.3% | [6] 8.85%

Nc1nc(-c2ccccc2)cc(-c2cc(Cl)ccc2O)n1
inactive: [1] 13.9% | [2] -0.55% | [3] -3.1% | [4] 20.5% | [5] 6.4% | [6] 6.55%

CC(=O)OC12C(C)=C(C)C(=O)N1c1ccccc1N2C(C)=O (stereo not given)
inactive: [1] -20.8% | [2] 2.55% | [3] 6.7% | [4] 15.9% | [5] 6.15% | [6] 11.1%

CC(=O)NC(CCCCNC(=O)N(C)N=O)C(=O)NCc1ccccc1 (stereo not given)
inactive: [1] -41.1% | [2] -17.6% | [3] -12.2% | [4] -4.3% | [5] -26.8% | [6] -12.8%

O=C1c2ccccc2C(C2N=Nc3ccccc32)c2ccccc21 (stereo not given)
inactive: [1] 7.1% | [2] 5.15% | [3] 15.6% | [4] 26.1% | [5] 3.8% | [6] 6.2%

CCc1c(C)c(C#N)c(=S)n(C2OC(CO)C(O)C(O)C2O)c1C (stereo not given)
inactive: [1] -61.8% | [2] 3.95% | [3] -19.7% | [4] 9.4% | [5] 8.35% | [6] -4%

NC(=O)/C=C/c1ccc([N+](=O)[O-])cc1
inactive: [1] 33% | [2] -6.85% | [3] -9% | [4] -74% | [5] 4.6% | [6] -3.4%

COc1cc(O)c(Cc2ccccc2O)c(O)c1C(=O)CCc1ccccc1
inactive: [1] -17.4% | [2] -34.5% | [3] -13.5% | [4] -5.65% | [5] -35.9% | [6] -7.9%

O=[N+]([O-])c1cc(/C=N\NS(=O)(=O)c2ccc(Cl)cc2)c(O)c([N+](=O)[O-])c1
inactive: [1] 26.9% | [2] 7.2% | [3] 3.9% | [4] -1.35% | [5] 8.75% | [6] 8.6%

CCC(CCc1ccc(OC)c(OC)c1)C(=O)O (stereo not given)
inactive: [1] 1.8% | [2] 12.2% | [3] 14.2% | [4] -9.85% | [5] 29.4% | [6] 9.15%

CC(CCOS(C)(=O)=O)OS(C)(=O)=O (stereo not given)
inactive: [1] 8.25% | [2] -5.2% | [3] 1.25% | [4] -3.25% | [5] 8.95% | [6] -7.6%

O=CC(O)C(O)C(O)C(O)C(=O)O.O=CC(O)C(O)C(O)C(O)C(=O)O.[NH-]C1CCCCC1[NH-].[Pt+2] (stereo not given)
inactive: [1] -7.65% | [2] -9.8% | [3] 8.2% | [4] 4.25% | [5] 6.35% | [6] -41%

C/C(=C/C(C)C)C(C)(C#N)C(N)=O (stereo not given)
inactive: [1] 8.75% | [2] 5.8% | [3] 1.2% | [4] 8.25% | [5] 8.75% | [6] 4.35%

CCOc1ccc(Nc2nc(C)c(C(=O)CC(=O)C(=O)Nc3ccc(C(C)C)cc3C(C)C)s2)cc1
inactive: [1] -31.2% | [2] 10.1% | [3] 5.45% | [4] -14.8% | [5] -20% | [6] -38.4%

C[N+](C)(N)CCC[N+](C)(C)N
inactive: [1] 12.4% | [2] 5.2% | [3] -3.3% | [4] -29.4% | [5] -52.6% | [6] -3.4%

Cc1c(/C=N/O)nc2ccccc2c1C(=O)O
inactive: [1] -15.1% | [2] -9.25% | [3] -6.5% | [4] -24.1% | [5] -3.85% | [6] -28.9%
